These results are taken from ChEMBL document CHEMBL4888484, “Replenishing the malaria drug discovery pipeline: Screening and hit evaluation of the MMV Hit Generation Library 1 (HGL1) against asexual blood stage Plasmodium falciparum ,using a nano luciferase reporter read-out” (2022).

Each structure is given as a SMILES string. Among all 150,000 compounds or so, about 540 (0.36%) showed an effect of 50% or more. The list comes from a sample in which strong results are over-represented; it also holds similar structures and randomly drawn compounds.

The subject of this experiment is Plasmodium falciparum. In words: Primary screen in NF54 nanoGlo assay, in single point, at 2uM, 72h; a lower Z score goes with more inhibition. In kind it is functional, Erythrocyte. To be noted: timepoint 72 hour.
Usually % Inhibition stands for the drop in the measured response relative to a control, in per cent. Take `O=C(NC[C@H]1CCCN1c1ccccc1)c1ccccc1Br`: the “% Inhibition” value is reported as -13% and the Z score is 2.53.
Take `O=C1c2ccccc2C(=O)N1Cc1nc(-c2cccnc2)no1`: the “% Inhibition” value is reported as -9% and the Z score is listed as 1.34.
With `CN1CCC(NCC[C@@H](Cc2ccccc2Cl)c2ccc(Cl)cc2)CC1`, the “% Inhibition” value is given as 72% and the Z score was -14.93.
In the same order, the values of `CCc1c(C)nc(C)nc1N1CC[C@H](NC(=O)c2cc(C)on2)[C@@H](O)C1` are 8% and -1.41.
For `Cn1nc2c(c1C(=O)NCc1csc(N)n1)CCCC2`, in that order: 5% and -0.77.
In the same order, the values of `Cc1cc(C)c2nc(C)cc(Nc3ccc(O)cc3)c2c1` are 85% and -12.86.
On to `Cc1ccc(S(=O)(=O)Nc2c(S(=O)(=O)c3ccc(C)cc3)c3nc4ccccc4nc3n2C[C@H]2CCCO2)cc1`, for which the “% Inhibition” value was 48% and the Z score was determined as -4.28.
For `COc1ccccc1C(=O)NC1=NN2C(=NC(c3ccc(Cl)cc3)=C[C@H]2c2ccc(Cl)cc2)N1`, in that order: 97% and -10.07.
For `CC[C@@H](C(=O)Nc1cc(C)nn1-c1nc2c(c(=O)[nH]1)CCC2)c1ccccc1`, in that order: 17% and -3.37.
For `CCCC1CCC(OC(=O)c2ccc(C(=O)OC3CCC(CCC)CC3)nc2)CC1` (stereo not drawn), in that order: 74% and -10.02.
Turning to `CN(C[C@H](O)C(F)(F)F)C(=O)c1ccc(C#N)cn1`, the “% Inhibition” value is -15% and the Z score worked out at 1.32.
In the same order, the values of `CCCc1cnc(C)nc1-c1ccnc2c1ccn2C` are -4% and 0.73.
For `O=C(c1ccc2c(c1)CCC2)N1CC(O)C1`, in that order: 0% and 0.
For `COc1ccc(S(=O)(=O)N2CCC(n3cnnc3C)CC2)cc1Cl`, in that order: -11% and 1.63.
In the case of `O=C(Nc1ccc(-c2c3ccccc3c(-c3ccc(NC(=O)c4cccc5ccccc45)cc3)c3ccccc23)cc1)c1cccc2ccccc12`, the “% Inhibition” value came out at -8% and the Z score is listed as 1.08.
In the same order, the values of `O=c1[nH]c2cc(Cl)c(S(=O)(=O)Cl)cc2[nH]1` are 69% and -7.82.
With `CC(C)CCn1nnnc1[C@]1(N(C)C)CCCN(C(=O)CN2CCOCC2)C1`, the “% Inhibition” value is 2% and the Z score is recorded as -0.27.
Take `Cc1cccc(NC(=O)c2c[nH]c3nc(C)ccc3c2=O)c1`: the “% Inhibition” value is on record as 4% and the Z score was -0.5.
In the case of `COc1cc(CN2C(=O)C(C)C(C)C2=O)ccn1` (stereo not drawn), the “% Inhibition” value is on record as -12% and the Z score was determined as 1.96.
`O=C(CCc1cc2n(n1)CCN(Cc1ccc3ccccc3n1)C2)NCCO`: the “% Inhibition” value is listed as -16% and the Z score turned out to be 2.81.
As for `Cc1c(NC[C@H](C)c2ccccc2)cnn1C`, the “% Inhibition” value is given as -3% and the Z score is given as 0.4.
For `Cc1ccc(C(=O)Nc2cc(C(=O)N3CCCCC3C)cc(C(=O)N3CCCCC3C)c2)cc1` (stereo not drawn), the “% Inhibition” value was 6% and the Z score is recorded as -0.87.
As to `C=CCN(C)C(=O)NCc1ccc(Br)c(F)c1`, the “% Inhibition” value is reported as 2% and the Z score was determined as -0.18.
In the same order, the values of `CCOCCCNC(=O)C1CCN(C(=O)c2cc3oc(C)cc3n2Cc2c(F)cccc2Cl)CC1` are -1% and 0.06.
As for `Cc1ccc(S(=O)(=O)NCCn2c3ccccc3c3c(C)cc(C)nc32)cc1`, the “% Inhibition” value is -5% and the Z score worked out at 0.73.
For the compound `O=C(Nc1nc2c(s1)CN(S(=O)(=O)c1c(F)cccc1F)CC2)c1ccco1`, the “% Inhibition” value was -5% and the Z score is reported as 0.7.
For `O=C(NCCN1CCC(CO)CC1)N1CC(Oc2ccccc2F)C1`, in that order: -17% and 1.55.
With `CCOC(=O)c1c(CN2CCCC2)n(C)c2cc(-c3cccnc3)c(O)c(Cn3ccnc3)c12`, the “% Inhibition” value is given as 58% and the Z score is given as -10.36.
As to `O=C(Cc1ccccc1Cl)N1CC[C@H](Oc2ccc3ccccc3n2)C1`, the “% Inhibition” value was determined as -5% and the Z score is reported as 0.96.
Consider `CCC(CC)C(=O)Nc1cc(C2CC2)nn1-c1nc(-c2ccccc2)cc(=O)[nH]1`, for which the “% Inhibition” value amounted to 69% and the Z score is listed as -9.47.
In the same order, the values of `COc1cc(C)c2[nH]c3c(c(=O)c2c1)CN(CC(=O)Nc1ccc2c(c1)OCO2)CC3` are 44% and -0.61.
In the same order, the values of `COc1ccc(C2CC(c3ccc(C)cc3)n3ncnc3N2C(=O)c2ccccc2)cc1` (stereo not drawn) are 32% and -3.62.
For `CS(=O)(=O)N1C[C@H]2CC[C@@H](C1)N(CC(=O)N1CCc3ccccc31)C2`, in that order: -9% and 1.92.
For the compound `Cc1nc(C(=O)Nc2[nH]c(=O)ncc2F)c(-c2ccccc2)o1`, the “% Inhibition” value is listed as 80% and the Z score was -7.61.
In the same order, the values of `CC(CN1CCC(N2CCOCC2)C1)c1cccc(Cl)c1` (stereo not drawn) are 5% and -0.64.
Turning to `Cc1cccc(C(=O)ON2C(=O)CCC2=O)c1`, the “% Inhibition” value came to 39% and the Z score is recorded as 1.28.
In the same order, the values of `Cc1cc(C)cc(N(CCC#N)C(=O)CN2CCC[C@H]2c2ccc3c(c2)OCCCO3)c1` are -2% and 0.18.
Consider `FC(F)(F)c1cccc(Nc2c3ccccc3nc3ccccc23)c1`, for which the “% Inhibition” value is 10% and the Z score amounted to -0.85.
Consider `CC(C)C(=O)N(Cc1ccc(-c2ccc(Cl)cc2)o1)[C@H]1CCS(=O)(=O)C1`, for which the “% Inhibition” value was 1% and the Z score is -0.15.
For `COc1ncnc2c1CN(C(=O)NCC1(Cc3ccccc3)CCC1)CC2`, in that order: 29% and 1.68.
For `Cc1cnc(NC(=O)c2nc(C)oc2-c2ccccc2)[nH]1`, in that order: -10% and 1.11.
For `CC(C)ONC(=O)CCc1cccc(O)c1`, in that order: -11% and 1.21.
With `Cc1nc2ccc(NC(=O)Nc3ccc(F)cc3F)cc2s1`, the “% Inhibition” value is listed as -9% and the Z score was 1.17.
With `c1ccc(-c2nc(CN3CCc4ccccc4C3)cs2)cc1`, the “% Inhibition” value is -1% and the Z score was determined as 0.12.
For `CCn1cc(NC(=O)c2cc(C3CC3)nc3onc(-c4cnn(CC)c4C)c23)c(C)n1`, in that order: 8% and -1.2.
In the same order, the values of `CCn1c(N2CCC[C@H](C(=O)NCc3cccc(Cl)c3)C2)cc(=O)n(C)c1=O` are -20% and 3.09.
In the case of `C[C@H]1[C@@H]2[C@@H](O)C([C@H](C)C(=O)NC3CCCC3)CC[C@@]2(C)CC[C@@H]1NC(=O)c1ccc(C#N)cc1` (stereo partly drawn), the “% Inhibition” value came out at 37% and the Z score is given as 1.5.
For `COc1cc(CNC2CCCCCC2)ccc1OC[C@@H](O)CN1CCCCCC1`, in that order: 1% and -0.22.
For `CC(=O)N[C@H]1CCN(S(=O)(=O)c2sccc2Cl)C1`, the “% Inhibition” value is 0% and the Z score is listed as -0.08.
In the same order, the values of `Cc1cc(C)c(C(=O)N2C[C@H](F)C[C@H]2C(N)=O)o1` are 1% and -0.13.
For `CCn1cnc2c(N3CCCOC3)ncnc21`, in that order: -5% and 0.67.
On to `CC[C@H](C)N1CC(=O)N(c2ccns2)C1=O`, for which the “% Inhibition” value is listed as -14% and the Z score is listed as 2.59.
For `Cc1ccc(C(F)(F)C(=O)NCCC(=O)NS(C)(=O)=O)cc1`, in that order: 57% and -7.27.
In the same order, the values of `Nc1ncc(C(=O)N2CCC3(CCCCCC3)C2)s1` are 97% and -17.77.
Turning to `O=C(CCc1conc1-c1cccc(F)c1)NC1CC1`, the “% Inhibition” value was -8% and the Z score was 1.59.
For `COc1ccc([C@@H](CC(=O)NCc2ccc(F)cc2)c2c[nH]c3ccccc23)c(OC)c1`, in that order: 3% and -0.42.
For `CC1CC(N)CCN1C(=O)c1cccc(-c2noc(C3CC3)n2)c1` (stereo not drawn), in that order: 56% and 0.5.
For `O=C(Nc1cccnc1)c1cccc(Oc2cccc(C(F)(F)F)c2)c1`, in that order: -13% and 1.85.
Consider `CC(=O)NC1CCN(Cc2cc(C)nc3ccccc23)CC1`, for which the “% Inhibition” value was -6% and the Z score is reported as 0.83.
Take `Cc1nn(-c2cnc(N)cn2)c(C)c1Cc1ccccc1`: the “% Inhibition” value was -7% and the Z score stood at 0.91.
`Cc1cccc(OCCN2C(=O)N[C@@]3(CCCCc4ccccc43)C2=O)c1`: the “% Inhibition” value is reported as 4% and the Z score is -0.78.
`C[C@@H](C(=O)Nc1c(F)cccc1F)N1CCC(NS(=O)(=O)c2cccs2)CC1`: the “% Inhibition” value amounted to -7% and the Z score is 0.81.
For `CN(Cc1cc(-c2ccccc2)n[nH]1)c1cc(C2CC(O)C2)nc(N)n1` (stereo not drawn), the “% Inhibition” value was 7% and the Z score came to -1.1.
In the same order, the values of `COc1ccccc1N1CCN(C(=O)c2nnn(-c3ccccc3Cl)c2-c2cccnc2)CC1` are 50% and -6.51.
For `Cc1noc2ncnc(N3CCCC[C@H]3c3nccs3)c12`, in that order: -7% and 0.7.
For the compound `CC(C)[C@H](NC(=O)[C@H](Cc1ccccc1)n1cnnn1)c1nc2ccccc2[nH]1`, the “% Inhibition” value is reported as -15% and the Z score was 1.85.
For `CC[C@H]1CCCCCN1C(=O)c1ccnc(OC2CCC2)c1`, the “% Inhibition” value is given as -5% and the Z score is 0.5.
In the same order, the values of `OC1CCCCC1N1CCc2sccc2C1` (stereo not drawn) are -21% and 2.66.
Regarding `Cc1ccc(C(=O)Nc2ncn(Cc3c(F)cccc3Cl)n2)cc1`, the “% Inhibition” value is on record as -15% and the Z score is 1.74.
For `Cc1ccc(NC(=O)c2c(C)nc3sc(C(=O)NCc4ccccc4)c(N)c3c2-c2ccccc2Cl)c(C)c1`, in that order: 90% and -8.85.
Take `Cc1cnn(C)c1CN1CCOC[C@H]1c1nc(-c2ccccc2)no1`: the “% Inhibition” value is on record as 16% and the Z score was -2.06.
For `COCCN1CCC(CN(Cc2ccncc2)Cc2nc3ccc(F)cc3[nH]2)CC1`, in that order: 0% and 0.04.
In the same order, the values of `Cc1cc(C)c(-c2ccc(C(=O)N(C)CCn3ccnc3C)cc2)cc1C` are -5% and 0.69.
Take `CC1CC(N2CCCC(n3cnc4ccccc43)C2)CN1C` (stereo not drawn): the “% Inhibition” value was -5% and the Z score is on record as 0.43.
In the same order, the values of `COCCN1CCC[C@@]2(CCN(Cc3cnn(-c4ccc(Cl)cc4)c3)C2)C1` are -9% and 1.21.
For `COc1cc(C(=O)NCC2(C)CCCCCC2)on1`, in that order: -5% and 0.52.
As to `Cc1[nH]ncc1CCCNCc1cccc(O)c1`, the “% Inhibition” value is recorded as 39% and the Z score was -0.35.
Consider `CCc1ccc(NC(=O)c2sc3nc(C)c(C(=O)Nc4ccc(C)cc4C)c(-c4ccccc4Cl)c3c2N)cc1`, for which the “% Inhibition” value is 40% and the Z score turned out to be -2.96.
For the compound `O=C(CCc1c(F)cccc1Cl)N1CC(Nc2cnccn2)C1`, the “% Inhibition” value is given as -6% and the Z score is 0.7.
In the case of `COC(=O)C1=C(c2ccccc2)S/C(=C2/C(=S)C(C)(C)Nc3ccc(C)cc32)S1`, the “% Inhibition” value is on record as -8% and the Z score is recorded as 0.99.
Take `Cc1cc(C(=O)NCc2ccncc2)c(=O)n(C)c1C`: the “% Inhibition” value is -11% and the Z score is 1.52.
In the case of `CCOC(=O)Nc1nc(C)c(-c2nc3ccccc3c(=O)n2-c2ccc(OC)cc2)s1`, the “% Inhibition” value is on record as 37% and the Z score was 0.52.
In the same order, the values of `COc1ccccc1CCNC(=O)c1ccccc1N1CCC(NS(=O)(=O)c2ccc(F)cc2)CC1` are 11% and -1.5.
In the same order, the values of `Cc1cc2c(NC(=O)N(Cc3ccsc3)CC(C)C)cccc2nn1` are -6% and 1.12.
